Screening data as filed in PubChem BioAssay.
This is a sample that favours compounds with a hit; in the whole collection about 6.2% have one here.
AI-2 QS modul: Vibrio harveyi AI-2 quorum sensing modulators, primary screen, JMH597 strain, luminescence/OD600 ratio; Vibrio harveyi JMH597 AI-2 luminescence/OD600 ratio, 9 h; active compounds read low; strain lacks LuxN and CqsS sensors; 0 = neutral-control median; activity change, % at 7.5 µM; hit rate 0.4% among 300,000; in the data active = activity change below about -75%, passing the limit was not always enough;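 note: luminescence divided by OD600 gain over 9 h not by final OD600 alone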
AHR activator: AHR activators, primary screen, cell-based, luminescence, luciferase reporter, human. activation, % at 5 µM. AHR-responsive luciferase reporter cells. Aryl hydrocarbon receptor (Homo sapiens), P35869. hit rate 2.5% among 320,000; in the data active = activation above about 47%;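 note: 0% = vehicle wells and 100% = reference agonist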
Target sequence (P35869 whole entry, looked up): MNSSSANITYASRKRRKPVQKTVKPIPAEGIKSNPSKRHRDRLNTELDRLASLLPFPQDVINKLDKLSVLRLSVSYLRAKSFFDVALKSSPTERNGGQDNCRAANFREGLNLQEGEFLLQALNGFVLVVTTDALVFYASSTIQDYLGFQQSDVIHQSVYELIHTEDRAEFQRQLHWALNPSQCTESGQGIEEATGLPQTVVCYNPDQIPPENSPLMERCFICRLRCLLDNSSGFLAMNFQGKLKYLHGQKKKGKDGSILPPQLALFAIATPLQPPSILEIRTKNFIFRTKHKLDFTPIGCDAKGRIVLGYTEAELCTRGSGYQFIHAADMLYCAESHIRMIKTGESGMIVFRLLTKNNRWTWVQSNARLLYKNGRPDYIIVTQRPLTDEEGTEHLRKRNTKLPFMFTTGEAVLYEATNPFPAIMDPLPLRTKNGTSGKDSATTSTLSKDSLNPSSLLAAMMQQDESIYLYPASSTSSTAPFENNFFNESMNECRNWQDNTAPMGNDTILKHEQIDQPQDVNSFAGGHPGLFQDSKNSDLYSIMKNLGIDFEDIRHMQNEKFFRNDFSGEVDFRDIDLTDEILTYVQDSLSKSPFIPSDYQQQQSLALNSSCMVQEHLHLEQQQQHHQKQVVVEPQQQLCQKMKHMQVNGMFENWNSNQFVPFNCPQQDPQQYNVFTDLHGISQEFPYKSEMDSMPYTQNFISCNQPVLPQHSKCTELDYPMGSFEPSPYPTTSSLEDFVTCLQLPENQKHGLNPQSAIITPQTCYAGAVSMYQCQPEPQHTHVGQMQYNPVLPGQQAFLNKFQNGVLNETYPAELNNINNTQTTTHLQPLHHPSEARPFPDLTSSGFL
H9c2 protect: cardioprotection against H2O2-induced cell death, primary screen, uHTS, H9c2 cells, ATPLite luminescence; H9c2 cardiomyocytes, H2O2 injury protection, 2 h; protection from H2O2 cell death, % at 20 µM; hit rate 0.63% among 360,000;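 active = compounds giving at least 50% protection of heart cells from peroxide-induced death in the single-dose screen, raw or plate-pattern-corrected value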;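 note: 0% = DMSO wells with peroxide and 100% = DMSO wells without peroxide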
Mot1-301 SUMO: yeast Mot1-301 growth rescue at high temperature, primary screen, SUMOylation pathway inhibitor project, S. cerevisiae, ATP luminescence, 38.5C. S. cerevisiae Mot1-301 growth rescue; percent above DMSO median, 100 means doubled. growth rescue, % at 18.8 µM. hit rate 1% among 320,000. AID 2716, 2010;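 active = every valid replicate shows activation above 250% relative to neutral control wells; inactive = the rest, any valid replicate at or below 250%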;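 note: OY570 slx delta 5 strain wells were the positive control but not used for scaling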
GRIN3A LBD mod: binders of NR3A ligand-binding domain, primary screen, biophysical, differential scanning fluorimetry, uHTS; Tm shift relative to glycine control, % at 25 µM; AID 1259313, 2017; hit rate 2.5% among 340,000; Glutamate receptor ionotropic, NMDA 3A (GRIN3A) ligand-binding domain; NR3A LBD differential scanning fluorimetry, Tm shift; 0% = protein alone, 100% = glycine-bound protein;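 active = melting temperature shift of at least 10% of the positive control shift, at one fixed dose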
NTR1 agonist: agonists of human NTR1, primary screen, imaging, U2OS cells, beta-arrestin-GFP, high content; Neurotensin receptor type 1 (Homo sapiens), P30989; NTR1-U2OS beta-arrestin-GFP spot imaging, agonist mode; activation, % at 20 µM; hit rate 0.17% among 330,000; AID 493036, 2011;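 active = activation at or above 40% of the spot to cytoplasm intensity ratio, with at least 20 cells analyzed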;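 note: 0% = DMSO without peptide and 100% = 100 nM NTR1 peptide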
* marks the source's active call; other numbers are inactive results; . = not tested or not shown.

SMILES | AI-2 QS modul | AHR activator | H9c2 protect | Mot1-301 SUMO | GRIN3A LBD mod | NTR1 agonist
CC(C)[C@H](NC(=O)c1ccccc1)C(=O)OCC(=O)Nc1ncc(Cl)cc1Cl | . | 0 | 1 | -8 | -1 | 0
COc1ccc(C(=O)NC(=S)Nc2cccnc2)cc1[N+](=O)[O-] | 2 | 59* | 12 | -3 | -2 | -1
O=C(Nc1ccc(-c2nc3ccccc3s2)c(O)c1)C1=COCCO1 | 26 | 8 | -17 | -4 | 36* | 8
CNC(=O)C(=O)NCC1OCCN1S(=O)(=O)c1ccc(C)cc1 (stereo unspecified) | 30 | 1 | 2 | -7 | 11* | 0
c1ccc(-c2nc(-c3ccncc3)n[nH]2)nc1 | 12 | 7 | -1 | -16 | -2 | 2
CCc1nc(N)nc(N)c1-c1ccc(NCCN)c([N+](=O)[O-])c1 | . | . | 6 | . | 1 | .
O=C(O)c1ccccc1N/N=C\c1ccnc2ccccc12 | 9 | 65* | -31 | 1 | -1 | 0
COc1ccc(N(C)S(=O)(=O)c2cccc(C(=O)OCC(=O)c3c(N)n(C)c(=O)n(C)c3=O)c2)cc1 | . | 2 | -5 | -5 | -6 | 10
CCCc1nc(SCC(=O)N2CCCCCC2)c2c(=O)n(C)c(=O)n(C)c2n1 | -3 | 2 | . | -10 | . | .
O=c1[nH]c(=S)[nH]c2nccnc12 | . | . | 5 | . | -1 | .
CC(=O)N1N=C(c2ccc3ccccc3c2)OC1(C)C | 3 | -3 | -18 | 7 | -1 | 5
O=C(CCc1nc2ccccc2c(=O)[nH]1)NNC(=O)c1ccc(F)cc1 | . | 1 | 78* | 9 | 1 | -2
Clc1ccccc1Cn1nnc(-c2ccccc2)n1 | -7 | 41 | 1 | 15 | 0 | 2
COc1cccc(/C=N/Nc2nc(Nc3ccccc3)nc(-n3nc(C)cc3C)n2)c1O | -13 | 60* | 74* | -11 | 9 | 25
COc1ccc(/C=N/Nc2cc(C)nc(N3CCOCC3)n2)cc1OC | . | 50* | 1 | -2 | 1 | 1
Cn1cccc1-c1nc2ccc(NC(=O)c3ccc([N+](=O)[O-])cc3)cc2[nH]1 | 5 | -9 | 3 | 0 | 27* | 10
CC(C)(C)C(=O)/C=c1\[nH]c(=O)/c(=C\c2ccc(F)cc2)s1 | 25 | 32 | -5 | 5 | 2 | 11
COc1ccccc1/C=N/NC(=S)Nc1cccnc1 | 5 | 59* | -5 | -2 | -3 | 0
CC(=O)Nc1ccc(Nc2ncnc3c2cnn3-c2cccc(C)c2)cc1 | 5 | -9 | 3 | 40 | 22* | 1
COc1ccc(N2CCN(S(=O)(=O)Cc3ccccc3)CC2)cc1 | 17 | 0 | -2 | 5 | 0 | 0
COc1ccc(OC)c(CNC(=O)CCCc2cn(C)c3ccccc23)c1 | 12 | 71* | 3 | 1 | 0 | -1
Cc1cccc2c3nc4ccccc4nc3n(C)c12 | 17 | 69* | 6 | 1 | -2 | 2
COc1ccccc1N1CCN(C(CNS(=O)(=O)c2ccc(C)cc2)c2cccnc2)CC1 (stereo unspecified) | 16 | 0 | -1 | 7 | 16* | 2
Cc1cc(CNC(=O)COC(=O)Cn2[nH]c(=O)c3ccccc3c2=O)cc(C)c1O | 19 | -1 | 104* | 6 | 0 | 2
COC(=O)c1ccc(C(=O)Nc2ccc3nc(-c4cccnc4)[nH]c3c2)cc1 | 10 | -3 | 37 | -6 | 4 | -1
SMILES | AI-2 QS modul | AHR activator | H9c2 protect | Mot1-301 SUMO | GRIN3A LBD mod | NTR1 agonist
Nc1c(-c2ccccc2)cnn1-c1ccccc1 | 24 | 0 | -18 | -46 | 2 | -2
COc1ccc(-c2nc3c(Br)c(N)c(Br)cc3o2)cc1 | . | 49* | -11 | 19 | -12 | 2
CCN(CC1CCCO1)C(=O)CCc1nnc(CCc2ccccc2OC)o1 (stereo unspecified) | 19 | 2 | 1 | -1 | 3 | 0
O=C(CCc1nc2ccccc2c(=O)[nH]1)NNC(=O)c1ccc(Cl)cc1 | 7 | 4 | 61* | -8 | 2 | 0
NC(=O)c1ncn([C@@H]2O[C@H](CNCc3cccc(OC4CCCC4)c3)[C@@H](O)[C@H]2O)n1 | . | . | 15 | . | 17* | .
Oc1c(Br)cc(Br)cc1C=Nc1ccc2c(c1)OCCO2 | -2 | 4 | 84* | . | -8 | 2
COc1ccc(C(=O)COc2ccccc2C(=O)Nc2ccccc2)cc1 | 20 | 7 | 14 | 3 | 3 | 2
Cc1ccc(-c2cc(C(=O)N/N=C/c3ccccc3)n[nH]2)o1 | 22 | 30 | -2 | 1 | 10 | -1
Cc1c(Cl)cccc1NC(=O)CCN1C(=O)C2CC=CCC2C1=O (stereo unspecified) | 18 | 0 | 4 | 158 | 11* | -1
Fc1ccc(NC(=S)N/N=C/c2cccc(Br)c2)c(F)c1 | -14 | 9 | -2 | . | 32* | -2
CC(C)=CCC12Oc3cc(O)ccc3C1(O)Oc1cc(O)c([C@H]3C=C(C)CC(c4ccc(O)cc4O)[C@H]3C(=O)c3ccc(O)cc3O)c(O)c1C2=O (stereo partly specified) | -65 | 1 | . | -16 | 68* | 14
CCc1sc(C(=O)Nc2nc(-c3ccccn3)cs2)cc1C | . | 18 | 51* | -16 | -5 | 6
CCOC(=O)c1ccccc1NC(=O)c1ccc2nccnc2c1 | -23 | -1 | 21 | . | -1 | 5
Cc1ccc2nc(NCCCO)nc(-c3ccccc3)c2c1 | 20 | 10 | -5 | 7 | 2 | -1
Cc1c(NS(=O)(=O)c2cc(C(=O)NCc3cccnc3)cc(Cl)c2Cl)c(=O)n(-c2ccccc2)n1C | 89 | 60* | -3 | -5 | 2 | 1
O=C(Nc1ccc(OC(F)(F)F)cc1)Nc1cccnc1 | 8 | 38 | -3 | -4 | 11* | 2
CC1(C)CC(=O)C=C(c2n[nH]nc2C2CCCCC2)C1 | . | . | -2 | . | . | .
Cc1ccc2nc(NC(=O)/C=C/c3ccc4c(c3)OCO4)sc2c1 | 8 | 7 | -2 | 258 | 36* | 5
Cc1ccc(-c2csc3ncnc(NS(=O)(=O)c4ccc(Cl)cc4)c23)cc1 | 15 | 1 | -10 | -9 | 16* | 4
C=C(C)COc1ccc(-c2nc(N)ncc2-c2ccc(OC)cc2)c(O)c1 | 7 | . | . | 151 | . | .
